Laboratory results published in PubChem BioAssay (NCI).
Compounds without any hit were thinned out: in the full panel of roughly 79,000, 15% have a hit. Active and inactive are the calls of the source. Rule as the data show it: active = growth inhibition above about 70%; inactive = the rest. Where a SMILES comes first, the peptide text is derived from it. [ ]: non-standard residue; d: D form. The star is where a group is joined. ξ: configuration not given here. Cbz = O=C(OCc1ccccc1)*; ξK = NCCCCC(N)C(=O)O

Experiments:
[1] = NCI Yeast Anticancer Drug Screen. Data for the rad50 strain (AID 155);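 also: 0% = growth of vehicle-only cultures of the same strain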; conditions: S. cerevisiae rad50 strain growth inhibition, active compounds read high; at 50.0 µM unless noted
Outline: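 Cells are treated with compound, grown, and their growth is then scored against vehicle-only cultures of the same repair-deficient yeast strain.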

[2] = NCI Yeast Anticancer Drug Screen. Data for the mec2-1 strain (AID 157); conditions: S. cerevisiae mec2-1 strain, active compounds read high; at 50.0 µM unless noted
Outline: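 Using mec2-1 yeast: add compound, measure growth, express inhibition versus vehicle-treated cultures.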

[3] = NCI Yeast Anticancer Drug Screen. Data for the sgs1 mgt1 strain (AID 161);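 also: 0% = growth of cultures given vehicle only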; conditions: S. cerevisiae sgs1 mgt1 strain, active compounds read high; at 50.0 µM unless noted
Outline: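 Compounds are added to genetically altered yeast, and growth is compared with cultures given vehicle alone to give percent inhibition.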

[4] = NCI Yeast Anticancer Drug Screen. Data for the cln2 rad14 strain (AID 165);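 also: 0% = growth equal to vehicle treated cultures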; conditions: S. cerevisiae cln2 rad14 strain, active compounds read high; at 50.0 µM unless noted
Outline: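 Yeast strain cln2 rad14, bearing defects in cell cycle control and DNA repair, serves as the test system; values reflect growth inhibition compared with vehicle.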

[5] = NCI Yeast Anticancer Drug Screen. Data for the bub3 strain (AID 167); conditions: S. cerevisiae bub3 mutant strain, active compounds read high; at 50.0 µM unless noted
Outline: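 Part of a panel of yeast mutants defective in DNA damage repair or cell cycle regulation. Each strain is grown with compound, and inhibition is calculated relative to solvent-treated cultures.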

[6] = NCI Yeast Anticancer Drug Screen. Data for the mlh1 rad18 strain (AID 175); conditions: S. cerevisiae mlh1 rad18 strain growth inhibition, active compounds read high; at 50.0 µM unless noted
Outline: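 Steps: expose repair-defective yeast to compound; measure growth; express inhibition against vehicle-treated controls.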

Measured: growth inhibition

C=CC[Si](CC=C)(OCC)OCC
inactive: [1] 9.65% | [2] -21.9% | [3] 7.05% | [4] 20.7% | [5] -6.9% | [6] 23.2%

CC(=O)N(c1nc2ccccc2s1)N1C(=O)c2ccccc2C1=O
inactive: [1] -18.8% | [2] -33.3% | [3] -17.9% | [4] -2.15% | [5] -40.2% | [6] -20.2%

CC1(C)CC([NH-])(C(=O)O)CC(C)(C)N1O.CC1(C)CC([NH-])(C(=O)O)CC(C)(C)N1O.[Zn+2]
inactive: [1] -1.45% | [2] -17.1% | [3] -2.25% | [4] -41.9% | [5] 1.5% | [6] -7.4%

O=S(=O)(O)CCCOC1COc2ccccc2OCCOCCOc2ccccc2OC1
inactive: [1] -0.65% | [2] 1.65% | [3] -15.5% | [4] -6.45% | [5] -4.1% | [6] -7.55%

ClB1NB(Cl)NB(Cl)N1
inactive: [1] -9.45% | [2] -33.8% | [3] -9.95% | [4] -7% | [5] -11.9% | [6] 3.55%

CC(=O)OCC1OC(n2c(-c3ccccc3)c(N=Nc3ccc(C)cc3)c(C)c(C#N)c2=S)C(OC(C)=O)C(OC(C)=O)C1OC(C)=O (stereo not given)
inactive: [1] -22.6% | [2] -25.1% | [3] -22.9% | [4] 4.05% | [5] -4.9% | [6] 1.1%

Nc1nc(CCCCc2ccc(NC(=O)CBr)cc2)c(CCCCc2ccccc2)c(=O)[nH]1
inactive: [1] 27.6% | [2] 11.3% | [3] 34.7% | [4] 24.8% | [5] -3.1% | [6] 11.4%

OCC1OCOC(CO)(CO)C1O (stereo not given)
inactive: [1] 1.15% | [2] 0.05% | [3] 8.1% | [4] -44.3% | [5] 21.7% | [6] 3.75%

O=C1CCCc2ccc3c(c21)CC1(Cc2cc4c(cc2C1)CCCC4)C3
inactive: [1] -22.6% | [2] 9.15% | [3] 34% | [4] -13.9% | [5] 32.4% | [6] -2.7%

Cc1ccc(O)cc1N(C)C
inactive: [1] -18.4% | [2] -3.95% | [3] -12.7% | [4] -35% | [5] -6.25% | [6] -3.65%

NCC(=O)NC(CCCCNC(=O)OCc1ccccc1)C(=O)O (stereo not given) (H-Gly-[ξK](Cbz)-OH)
inactive: [1] -6.8% | [2] 21% | [3] -10.7% | [4] -3.5% | [5] -20.1% | [6] -22.4%

CCCCCCCCCCCCC
inactive: [1] -36.4% | [2] -45.8% | [3] -18.2% | [4] 3.7% | [5] -50% | [6] -20.9%

CC12CCC([C@H](C(O)C3CCCCC3)C1=O)C2(C)C (stereo not given in full)
inactive: [1] -2.7% | [2] -16.6% | [3] -12.8% | [4] 16.6% | [5] -5.7% | [6] -5.1%

CN(C)C=Nc1ccc2c3c(cccc13)-c1ccccc1-2
inactive: [1] -2.9% | [2] -24.1% | [3] 47.5% | [4] -0.35% | [5] 51.1% | [6] 41%

Cc1nn(C(=O)Cc2ccccc2)c2c1C(c1ccc(Cl)cc1)SC(N)=N2 (stereo not given)
inactive: [1] -30.1% | [2] -31.5% | [3] -29.1% | [4] 6.45% | [5] -23.6% | [6] -25.1%

O=C(O)CCN(CCCCN(CCC(=O)O)CCC(=O)O)CCC(=O)O
inactive: [1] 4.7% | [2] 7.05% | [3] -10.7% | [4] 1.4% | [5] 1.25% | [6] -4.15%

CCOC(=O)NNC(=O)Nc1ccc(O[Si](C)(C)C)cc1
inactive: [1] 13.4% | [2] 10% | [3] 10.3% | [4] 17.1% | [5] 9.75% | [6] 10.9%

N=C1OCCN1/N=C/c1ccc([N+](=O)[O-])o1
inactive: [1] 33.4% | [2] -2.3% | [3] 66.8% | [4] -3.5% | [5] 20.6% | [6] 52.2%

CN(c1ccccc1)c1c(Cl)c(=O)oc2c1ccc1nc(-c3ccccc3)sc12
inactive: [1] 44.6% | [2] 24.8% | [3] 35.7% | [4] 43.5% | [5] -4.3% | [6] 32.9%

O=C(Nc1cccc(Cl)c1)Oc1c([N+](=O)[O-])cc(Cl)cc1[N+](=O)[O-]
inactive: [1] 13.2% | [2] 6.75% | [3] 21.1% | [4] -12% | [5] 0.15% | [6] 28.3%

COc1ccc(/C=C(\C(=O)OCC(C)C)c2ccc(OC)c(OC)c2)cc1OC
inactive: [1] 2.6% | [2] -17.1% | [3] 8.5% | [4] -6.15% | [5] -7.2% | [6] 16.4%

O=S(=O)(/C(=C\c1ccccc1)c1ccccc1)c1ccccc1
inactive: [1] -4.8% | [2] -12.4% | [3] -12.8% | [4] -17.7% | [5] -4.5% | [6] -6.65%

COC(=O)CCC(=O)Nc1cc(C)ccc1C
inactive: [1] -6.3% | [2] -19.9% | [3] -7.6% | [4] 4.5% | [5] -2.25% | [6] -12.2%

CC[N+]1(CN2CCCCC2)CCCCC1
inactive: [1] 18.5% | [2] -2.8% | [3] 4% | [4] -7.4% | [5] -22.6% | [6] 37.6%

CC(C)(C)OC(=O)NCC(=O)NC1C/C(=N\O)c2sccc21 (stereo not given)
inactive: [1] 17.4% | [2] 5.8% | [3] 11.3% | [4] 15.6% | [5] -5.35% | [6] 39.5%

CCCCCCCCCCCC(=O)OC(COCCC(C)C)COCCC(C)C
inactive: [1] -2.9% | [2] -5.05% | [3] -3.15% | [4] -12.1% | [5] -11.9% | [6] 12.1%

CC1CC(Nc2ccc(Br)cc2)N(C(=O)c2ccc(Br)cc2)O1 (stereo not given)
inactive: [1] -25.9% | [2] -1.2% | [3] 25.5% | [4] 5.65% | [5] -35% | [6] -2.8%

CC1CC(C)OC(c2ccc(Cl)cc2)O1 (stereo not given)
inactive: [1] 20.8% | [2] 14.5% | [3] 17.2% | [4] -28.8% | [5] -2.15% | [6] 19.1%

NC(=O)NN(Cc1ccc2c(c1)OCO2)N=O
inactive: [1] -7.25% | [2] -6% | [3] -5.55% | [4] -16.6% | [5] 16.2% | [6] 1.9%

Nc1ccccc1NC(=O)C(F)(F)C(F)(F)C(F)(F)C(=O)Nc1ccccc1N
inactive: [1] 3.15% | [2] -6.25% | [3] -14.6% | [4] -12.3% | [5] 28.6% | [6] -16.6%

Nc1ncnc(N)c1NC(=O)c1cccnc1
inactive: [1] 8.7% | [2] -6% | [3] 7.65% | [4] -40% | [5] -2.05% | [6] 5.5%

Oc1ccccc1/C=N\N=C\NN/C=N/N=C/c1ccccc1O
inactive: [1] -8.1% | [2] -0.75% | [3] -4% | [4] 13.8% | [5] 6.4% | [6] 5.55%

CCOC(=O)C1Oc2ccc([N+](=O)[O-])cc2C1(C)O (stereo not given)
inactive: [1] -1.15% | [2] 0.75% | [3] -6.85% | [4] 22.6% | [5] 1.85% | [6] -4.45%

O=C(Sc1ccc(Br)cc1)c1ccccc1
inactive: [1] 29.1% | [2] 24.2% | [3] 1.15% | [4] 13.2% | [5] 10.4% | [6] 1.25%

S=c1nc2ccccn2c(=S)n1-c1ccccn1
inactive: [1] 33.6% | [2] 23.9% | [3] 27.4% | [4] 0.5% | [5] 24.5% | [6] 57.9%

C[C@H](CCC1=NCCN1)[C@H]1CC[C@H]2[C@@H]3CC[C@@H]4C[C@H](O)CC[C@]4(C)[C@H]3CC[C@]12C
active: [1] 91.6% | [2] 92.8% | [3] 91.2% | [4] 91.6% | [5] 91.1% | [6] 91%

COC(=O)C(Cc1ccc(N(C)C)cc1)(NC(=O)c1ccccc1)P(=O)(OC)OC (stereo not given)
inactive: [1] -17.8% | [2] 10.8% | [3] -28.2% | [4] 1.9% | [5] 4.4% | [6] -5.4%

COc1cc(O)c2c(=O)cc(-c3ccc(O)cc3O)oc2c1CC=C(C)C
inactive: [1] 43.5% | [2] 0.4% | [3] -0.25% | [4] 17.7% | [5] -2.8% | [6] -20.5%

C=CCOCC(O)CNCC(O)COCC=C (stereo not given)
inactive: [1] -36.9% | [2] -33.7% | [3] -24.9% | [4] 14.3% | [5] -31.2% | [6] 5.2%

CC1CC(=O)C(CC(=O)O)C1C(C(=O)C(=O)Nc1c(C#N)cccc1[N+](=O)[O-])[N+](=O)[O-] (stereo not given)
inactive: [1] -37.7% | [2] -16.6% | [3] -43% | [4] 15.8% | [5] -43.8% | [6] -36.8%
